{"source": "ChEMBL document CHEMBL2218924", "about": "“A broad activity screen in support of a chemogenomic map for kinase signalling research and drug discovery” (Biochem J, 2013)", "data": [{"molecular_target": "T1, Serine/threonine-protein kinase BRSK2 (Homo sapiens) (UniProt Q8IWQ3)", "T1 sequence (whole entry)": "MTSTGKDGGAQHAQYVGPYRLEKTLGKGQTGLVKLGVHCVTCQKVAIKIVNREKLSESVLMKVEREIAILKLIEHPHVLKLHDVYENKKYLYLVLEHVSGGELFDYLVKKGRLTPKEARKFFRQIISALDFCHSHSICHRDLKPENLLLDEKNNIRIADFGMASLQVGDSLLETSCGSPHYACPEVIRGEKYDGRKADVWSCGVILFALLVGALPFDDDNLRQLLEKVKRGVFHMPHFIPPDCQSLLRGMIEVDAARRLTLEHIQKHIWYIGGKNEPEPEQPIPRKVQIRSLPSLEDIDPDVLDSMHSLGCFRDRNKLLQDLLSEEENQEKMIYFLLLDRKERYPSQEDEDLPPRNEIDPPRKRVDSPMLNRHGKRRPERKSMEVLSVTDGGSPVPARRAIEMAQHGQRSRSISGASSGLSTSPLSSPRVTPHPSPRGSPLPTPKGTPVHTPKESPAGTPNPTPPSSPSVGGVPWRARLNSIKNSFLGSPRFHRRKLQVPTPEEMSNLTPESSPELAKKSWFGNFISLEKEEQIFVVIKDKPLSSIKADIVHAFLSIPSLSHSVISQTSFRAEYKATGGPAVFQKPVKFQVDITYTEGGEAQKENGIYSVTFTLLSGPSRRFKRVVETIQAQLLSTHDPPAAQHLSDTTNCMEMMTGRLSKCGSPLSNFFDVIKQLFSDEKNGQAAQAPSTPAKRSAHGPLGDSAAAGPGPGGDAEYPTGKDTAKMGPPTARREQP", "settings": "at 1 µM", "units": {"residual activity": "%"}, "values": [{"smiles": "c1ccc(-c2n[nH]c3c2oc2ccccc23)cc1", "residual activity": 114}, {"smiles": "O=C1Nc2ccc(Br)cc2/C1=C\\c1cc2c([nH]1)CCCC2", "residual activity": 107}, {"smiles": "O=C1NC(=O)/C(=C\\c2ccc3nccnc3c2)S1", "residual activity": 78}, {"smiles": "O=C(Nc1cccc(Nc2nccc(Nc3cccc(C(F)(F)F)c3)n2)c1)C1CC1", "residual activity": 93}, {"smiles": "CCN(CC)CCCCN1c2ccccc2Oc2ccc(Cl)cc21", "residual activity": 131}, {"smiles": "Cc1cncc2cccc(S(=O)(=O)N3CCCN(C(=O)CN)C[C@H]3C)c12", "residual activity": 89}, {"smiles": "N#C/C(=C(\\N)Sc1ccc(N)cc1)c1ccccc1C(F)(F)F", "residual activity": 105}, {"smiles": "O=C1Nc2cc(Br)ccc2/C1=C1/Nc2ccccc2/C1=N\\O", "residual activity": 4}, {"smiles": "CC#CC(=O)Nc1cc2c(Nc3ccc(F)c(Cl)c3)ncnc2cn1", "residual activity": 94}, {"smiles": "Nc1ccc2ncnc(NCCc3ccc(Oc4ccccc4)cc3)c2c1", "residual activity": 113}, {"smiles": "O=C(Nc1cccc(Nc2cc(Nc3cccc(C(F)(F)F)c3)ncn2)c1)C1CC1", "residual activity": 83}, {"smiles": "COc1ccc(OC)c2c(=S)c3ccccc3[nH]c12", "residual activity": 99}, {"smiles": "O=c1c2ccccc2[nH]c(=S)n1CCN1CCC(=C(c2ccc(F)cc2)c2ccc(F)cc2)CC1", "residual activity": 96}, {"smiles": "CN(C)CCCn1cc(C2=C(c3c[nH]c4ccccc34)C(=O)NC2=O)c2ccccc21", "residual activity": 71}, {"smiles": "COc1cc2ncnc(Nc3ccc(O)c(Br)c3)c2cc1OC", "residual activity": 91}, {"smiles": "Cc1cc2ncc(-c3ccccc3)nc2cc1C", "residual activity": 103}, {"smiles": "COc1cc2ncc(-c3ccccc3)nc2cc1OC", "residual activity": 80}, {"smiles": "COc1ccc(C(=O)Nc2sc3c(c2C(N)=O)CCCC3)cc1OC", "residual activity": 105}, {"smiles": "CO[C@H]1C[C@@H]2CC[C@@H](C)[C@@](O)(O2)C(=O)C(=O)N2CCCC[C@H]2C(=O)O[C@H]([C@H](C)C[C@@H]2CC[C@@H](O)[C@H](OC)C2)CC(=O)[C@H](C)/C=C(\\C)[C@@H](O)[C@@H](OC)C(=O)[C@H](C)C[C@H](C)/C=C/C=C/C=C/1C", "residual activity": 97}, {"smiles": "c1ccc2c(-c3ccncc3)c[nH]c2c1", "residual activity": 106}, {"smiles": "N#CCCc1ccc2c(c1)-c1[nH]c3ccc([N+](=O)[O-])cc3c1CC(=O)N2", "residual activity": 39}, {"smiles": "C[C@@H](N)[C@H]1CC[C@H](C(=O)Nc2ccncc2)CC1", "residual activity": 123}, {"smiles": "N#Cc1cnc2cnc(NCc3cccnc3)cc2c1Nc1ccc(F)c(Cl)c1", "residual activity": 100}, {"smiles": "O=C(O)c1ccc2c3c1cccc3c(=O)n1c3ccccc3nc21", "residual activity": 104}, {"smiles": "CC(C)n1cnc2/c(=N/c3cccc(Cl)c3)nc(NCCO)[nH]c21", "residual activity": 118}, {"smiles": "CC(=O)O/N=C1\\C(=C2\\C(=O)Nc3cc(Br)ccc32)Nc2ccccc21", "residual activity": 52}, {"smiles": "CC(C)n1cnc2c(NCc3ccccc3)nc(NCCCO)nc21", "residual activity": 110}, {"smiles": "CC(=O)c1ccc(N2CCOCC2)cc1O", "residual activity": 110}, {"smiles": "Cc1ccc(NC2=CC(=O)c3sc(C)nc3C2=O)cc1", "residual activity": 110}]}]}
